The nature of assay [1]: compound effects on lung adenocarcinoma cell viability – A549, calcein-AM fluorescence, 48 h, basal, profiling panel (AID 1162). Note: test concentration not given here. As to conditions: higher = more signal.
Assay [2] in a line: compound effects on differentiated 3T3-L1 adipocyte viability – cell-based, 3T3-L1 adipocytes, calcein-AM fluorescence, 48 h, basal, profiling panel (AID 1163). Note: test concentration not given here. As to conditions: 3T3-L1 adipocytes viability, higher = more signal.
Assay [3] can be described thus: compound effects on hepatocellular carcinoma cell viability – HepG2, calcein-AM fluorescence, 48 h, basal, profiling panel (AID 1164). Note: test concentration not given here. The settings on record: higher = more signal.
Assay [4] in a line: compound effects on multiple myeloma cell viability – MM1S, calcein-AM fluorescence, 48 h, basal, profiling panel (AID 1165).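 Note: viability of MM1S multiple myeloma cells under basal unstimulated conditions; test concentration not given here.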 The settings on record: higher = more signal.
Assay [5] in a line: calcein-AM signal in unstimulated myeloma cells – cell-based, calcein-AM fluorescence, 48 h, PK04 Diversity Set, profiling panel (AID 1166).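 Note: cells grown under basal conditions without added stimulus; test concentration not given here.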 The settings on record: RPMI8226 myeloma viability, higher = more signal.
Assay [6] is described as follows: JC-1 mitochondrial signal, unstimulated HepG2 cells – cell-based, JC-1 fluorescence, 24 h, 100 nL compound, profiling panel (AID 1167). Note: test concentration not given here. The settings on record: HepG2 mitochondrial potential, higher = more signal.
The nature of assay [7]: JC-1 mitochondrial signal, unstimulated adipocytes – cell-based, JC-1 fluorescence, 3T3-L1 adipocytes, 24 h, 100 nL compound, profiling panel (AID 1168). Note: test concentration not given here. The settings on record: JC-1 mitochondrial fluorescence, higher = more signal, called active from +8 up or from −8 down.
Assay [8] in a line: JC-1 mitochondrial signal, unstimulated myeloma cells – cell-based, JC-1 fluorescence, RPMI8226, 24 h, 100 nL compound, profiling panel (AID 1169). Note: test concentration not given here. The settings on record: JC-1 mitochondrial potential fluorescence, higher = more signal.
Assay [9] is described as follows: JC-1 mitochondrial signal, unstimulated MM1S myeloma – cell-based, JC-1 fluorescence, 24 h, 100 nL compound, profiling panel (AID 1170). Note: test concentration not given here. The settings on record: MM1S mitochondrial potential, higher = more signal.
Assay [10] can be described thus: resazurin metabolic signal in A549 cells – cell-based, resazurin fluorescence, 24 h, PK04 Diversity Set, profiling panel (AID 1171). Note: test concentration not given here. As to conditions: A549 viability, higher = more signal, called active from +8 up or from −8 down.
The nature of assay [11]: resazurin metabolic signal in HepG2 cells – cell-based, resazurin fluorescence, 24 h, PK04 Diversity Set, profiling panel (AID 1172). Note: test concentration not given here. The settings on record: HepG2 viability, higher = more signal.
Assay [12] can be described thus: budding yeast growth changes without added modifier – OD600, strain BY4716, 24 h, basal condition, primary screen (AID 1173). The settings on record: S. cerevisiae BY4716 growth, OD600, 24 h; higher = more signal, called active from +8 up or from −8 down.
Assay [13] in a line: viability profiling in MM1S myeloma cells – cell-based, resazurin fluorescence, basal, 24 h, PK04 Diversity Set, profiling panel (AID 1174). Note: test concentration not given here. As to conditions: higher = more signal, called active from +8 up or from −8 down.
The target of assay [14] is Dihydroorotate dehydrogenase (quinone), mitochondrial (Plasmodium falciparum (isolate 3D7)) (UniProt Q08210). The experiment in a line: inhibition of P. falciparum DHODH – biochemical, C-terminal His tag, absorbance 600 nm, primary screen (AID 1175).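 Note: recombinant parasite enzyme with a five histidine tag at its C terminus; test concentration not given here.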 As to conditions: PfDHODH enzyme, DCIP absorbance 600 nm; higher = more signal, called active from +8 up or from −8 down.
Chain of Dihydroorotate dehydrogenase (quinone), mitochondrial (Plasmodium falciparum (isolate 3D7)) (Q08210 whole entry, looked up): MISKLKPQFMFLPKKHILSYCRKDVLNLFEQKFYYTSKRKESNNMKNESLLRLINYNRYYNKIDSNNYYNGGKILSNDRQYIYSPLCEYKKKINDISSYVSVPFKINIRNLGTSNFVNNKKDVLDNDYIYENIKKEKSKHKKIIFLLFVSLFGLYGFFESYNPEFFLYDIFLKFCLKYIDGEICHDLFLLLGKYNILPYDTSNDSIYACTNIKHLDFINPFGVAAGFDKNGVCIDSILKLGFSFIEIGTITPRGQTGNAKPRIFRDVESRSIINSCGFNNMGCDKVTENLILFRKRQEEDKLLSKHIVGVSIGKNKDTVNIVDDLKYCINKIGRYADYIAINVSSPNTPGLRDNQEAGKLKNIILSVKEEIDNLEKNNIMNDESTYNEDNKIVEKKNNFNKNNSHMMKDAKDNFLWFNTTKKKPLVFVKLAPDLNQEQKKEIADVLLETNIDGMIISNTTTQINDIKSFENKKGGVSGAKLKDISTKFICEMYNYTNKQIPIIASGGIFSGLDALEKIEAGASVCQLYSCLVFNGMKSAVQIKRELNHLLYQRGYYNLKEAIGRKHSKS
Assay [15] is described as follows: inhibition of PAO1 biofilm formation – strain PAO1, LB-PBS medium, absorbance 600 nm, primary screen (AID 1176). Note: test concentration not given here. The settings on record: P. aeruginosa PAO1 growth/biofilm, A600, 12 h; higher = more signal.
The nature of assay [16]: growth modulation of vineyard yeast isolate – strain RM11-1a, OD600, basal, 24 h, primary screen (AID 1177).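 Note: cultures grown under basal conditions with no added stressor; test concentration not given here.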 The settings on record: S. cerevisiae RM11-1a growth, OD600, 24 h; higher = more signal, called active from +8 up or from −8 down.
Assay [17] can be described thus: growth of efflux-deficient E. coli DRC39 – strain DRC39, OD650, 24 h, E. coli filamentation inducers, primary screen (AID 1178).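 Note: growth measured as culture turbidity by optical density at 650 nm; test concentration not given here.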 As to conditions: E. coli DRC39 acrAB, higher = more signal, called active from +8 up or from −8 down.
Assay [18] can be described thus: growth of efflux-deficient E. coli DRC39 – strain DRC39, OD650, 48 h, E. coli filamentation inducers, primary screen (AID 1179).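 Note: screen aims at cell division blockers that make cells filament.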 The settings on record: E. coli DRC39 delta-acrAB growth, higher = more signal, called active from +8 up or from −8 down.
A short description of assay [19]: viability profiling in RPMI8226 myeloma cells – cell-based, resazurin fluorescence, basal, 24 h, PK04 Diversity Set, profiling panel (AID 1180).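 Note: RPMI8826 multiple myeloma cell line at 5000 cells per well; test concentration not given here.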 As to conditions: higher = more signal.
Assay [20] deals with E3 ubiquitin-protein ligase XIAP (Homo sapiens) (UniProt P98170). The experiment in a line: small molecules binding XIAP protein – biophysical, small-molecule microarray, fluorescence 635 nm, primary screen (AID 1181).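 Note: score merges 667 nm emission and signal to noise over triplicate slides.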 As to conditions: higher = more signal.
Chain of E3 ubiquitin-protein ligase XIAP (Homo sapiens) (P98170 whole entry, looked up): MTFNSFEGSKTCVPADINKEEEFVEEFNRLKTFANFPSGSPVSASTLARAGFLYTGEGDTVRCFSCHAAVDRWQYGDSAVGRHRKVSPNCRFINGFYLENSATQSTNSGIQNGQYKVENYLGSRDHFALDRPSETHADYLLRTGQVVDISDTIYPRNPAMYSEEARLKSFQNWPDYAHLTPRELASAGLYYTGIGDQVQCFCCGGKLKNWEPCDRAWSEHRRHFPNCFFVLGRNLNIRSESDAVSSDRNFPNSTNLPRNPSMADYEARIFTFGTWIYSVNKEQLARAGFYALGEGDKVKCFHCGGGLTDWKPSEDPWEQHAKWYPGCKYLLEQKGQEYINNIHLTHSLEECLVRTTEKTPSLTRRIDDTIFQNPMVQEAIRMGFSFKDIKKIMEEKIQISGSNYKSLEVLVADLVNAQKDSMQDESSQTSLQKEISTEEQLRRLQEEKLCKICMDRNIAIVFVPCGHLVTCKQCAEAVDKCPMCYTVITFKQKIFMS

Activity calls are given as the source filed them. Unless noted, the rule behind the calls is not given here.

With `COC(=O)[C@@]1(Cc2ccccc2)[C@H]2c3cc(C(=O)N(C)C)n(CCF)c3C[C@H]2CN1C(=O)c1ccccc1`, the z-score in [1] was -1.23; in [2], -0.386; in assay [3] it was -0.561; in [4], 0.258; in assay [5] it was -0.57; in assay [6], 0.376. Moreover, the z-score in assay [7] was -0.874 (inactive); in assay [8], 0.328; in assay [9] it was -0.294; in assay [10], -0.818 (inactive); in assay [11] it was -0.537; in [12] it was 1.34 (inactive). Also, the z-score in assay [13] was -0.878 (inactive); in assay [15] it was 0.715 (inactive); in [16] it was 0.155 (inactive); in assay [17], -0.407 (inactive); in [18], 0.0857 (inactive); in assay [19], -0.329. In addition, the composite z-score in [14] is 0.288 (inactive); in assay [20], 0.0635.

With `CCCCCN1CC=CC23O[C@@H]4/C=C\CCCOC(=O)C4[C@H]2C(=O)N(CCCCCO)[C@@H]3C1=O` (stereo not given in full), the z-score is 0.386 in [1]; 1.96 in assay [2]; -0.216 in assay [3]; 0.281 in [4]; 1.13 in assay [5]; -0.116 in [6]. For the same compound, the z-score in [7] was 1.24 (inactive); in [8], -0.21; in assay [9], -0.235; in assay [10], 0.844 (inactive); in assay [11], 0.809; in [12] it was -1.17 (inactive). Further, the z-score in assay [13] was 1.33 (inactive); in [15], 0.0962 (inactive); in [16] it was -1.08 (inactive); in assay [17], 0.279 (inactive); in assay [18], -0.0568 (inactive); in assay [19] it was 1.33. The composite z-score in [14] was -0.869 (inactive); in assay [20] it was 0.165.

Turning to `Cc1c(NC(=O)/C(C#N)=C/C=C/c2ccc([N+](=O)[O-])cc2)c(=O)n(-c2ccccc2)n1C`, the z-score in assay [1] is 0.251; in [2] it was -0.141; in assay [3] it was -0.182; in [4], -1.02; in assay [5], -0.787; in [6], -1.19. For the same compound, the z-score in assay [7] was 0.0244 (inactive); in assay [8], -0.278; in [9], 0.096; in [10] it was 0.0981 (inactive); in [11] it was -0.559; in assay [12], -0.546 (inactive). Besides, the z-score is 0.11 (inactive) in [13]; -0.736 (inactive) in assay [15]; -0.254 (inactive) in [16]; -0.465 (inactive) in assay [17]; -0.412 (inactive) in assay [18]; 0.664 in assay [19]. In addition, the composite z-score in [14] was 0.142 (inactive); in assay [20], -0.0581.

As to `COc1ccc(CCNC(=O)[C@@H]2c3ccccc3C(=O)N(C(C)C)[C@H]2c2ccc(CO)cc2)cc1`, the z-score in [1] was 2.2; in assay [2] it was 1.29; in assay [3] it was 0.188; in [4] it was -0.397; in [5], 1.1; in assay [6], 0.733. The z-score in [7] is -0.232 (inactive); in assay [8] it was -0.482; in assay [9], 0.978; in assay [10], 1.12 (inactive); in assay [11], 0.862; in assay [12] it was -0.313 (inactive). In addition, the z-score in assay [13] was 1.35 (inactive); in assay [15] it was -0.935 (inactive); in assay [16], 0.326 (inactive); in [17], 0.364 (inactive); in assay [18], 0.246 (inactive); in assay [19], 1.53. The results for the composite z-score in [14] and in assay [20] were 0.261 (inactive) and -0.178, respectively.

As to `C=C(COC)C(=O)CC[C@H](OC(C)=O)c1ccc(CO)o1`, the z-score in [1] was 0.0053; in assay [2] it was 0.972; in assay [3] it was -0.582; in assay [4] it was 0.657; in [5], 1.76; in [6], 0.378. In addition, the z-score in assay [7] is -0.587 (inactive); in assay [8], -0.563; in assay [9] it was -0.434; in assay [10], 0.642 (inactive); in assay [11], 0.815; in assay [12], -0.111 (inactive). In addition, the z-score in assay [13] was 0.324 (inactive); in assay [15], -0.517 (inactive); in [16], -1.28 (inactive); in assay [17], 0.581 (inactive); in [18], 0.117 (inactive); in assay [19], 0.875. Moreover, the composite z-score was -1.28 (inactive) in assay [14] and 0.194 in assay [20].

With `CCCCC(=C=CC[C@@H](O)c1ccc(OCCO)cc1)CCO`, the z-score in [1] is 1.39; in assay [2] it was -0.0802; in [3], 0.016; in assay [4], -0.64; in assay [5], 0.796; in assay [6], 0.0677. The z-score in assay [7] was -0.214 (inactive); in assay [8], -0.0377; in [9] it was 1.03; in assay [10] it was 1.46 (inactive); in assay [11], 1.02; in assay [12], -4.12 (inactive). In addition, the z-score in [13] is 1.54 (inactive); in assay [15], -0.0585 (inactive); in assay [16] it was 0.271 (inactive); in assay [17] it was 1.34 (inactive); in assay [18], 0.672 (inactive); in assay [19], 1.3. Also, the composite z-score in assay [14] is -2.3 (inactive); in assay [20] it was 0.794.

Regarding `CC1CC/C=C\[C@H]2OC34C=CCN(C(C)C)C(=O)[C@H]3N(C(C)CO)C(=O)[C@@H]4C2C(=O)O1` (stereo not given in full), the z-score in [1] was -0.784; in assay [2], 0.534; in assay [3], 0.517; in [4], -0.245; in assay [5], 0.819; in [6], 0.674. Besides, the z-score in [7] was 0.164 (inactive); in assay [8], 0.851; in assay [9], -0.869; in assay [10], 0.574 (inactive); in assay [11], 0.741; in assay [12] it was 0.306 (inactive). For the same compound, the z-score in assay [13] was 1.05 (inactive); in [15] it was 2.9 (inactive); in [16], 0.477 (inactive); in [17], 0.355 (inactive); in assay [18], 0.553 (inactive); in assay [19], 0.832. Further, the values for the composite z-score in [14] and in assay [20] were -0.0766 (inactive) and 0.0345, respectively.

As for `COCCOC(=O)N1C(=O)[C@@]2(c3cc(C#CCC(C(=O)OC)C(=O)OC)ccc31)[C@H](C(=O)N1CCc3cc(OC)c(OC)cc3C1)[C@H]1C(=O)O[C@H](c3ccccc3)[C@H](c3ccccc3)N1[C@@H]2c1ccccc1OCCO`, the z-score in assay [1] is 0.184; in assay [2] it was 0.964; in [3], -0.717; in assay [4], -2.22; in assay [5], -0.619; in assay [6], 0.543. In addition, the z-score is 1.14 (inactive) in assay [7]; -0.946 in assay [8]; -1.05 in [9]; 0.853 (inactive) in assay [10]; 1.11 in assay [11]; 1.48 (inactive) in [12]. Moreover, the z-score is 0.328 (inactive) in [13]; 1.68 (inactive) in assay [15]; 1.3 (inactive) in assay [16]; 0.414 (inactive) in assay [17]; -0.186 (inactive) in assay [18]; 0.637 in assay [19]. Further, the composite z-score in [14] was -1.23 (inactive); in assay [20], -0.226.

As to `[N-]=[N+]=NCc1ccccc1C[C@@]1(C(=O)NCCN2CCOCC2)N=C(c2ccc(OCCCO)cc2)O[C@@H]1c1ccccc1`, the z-score was 0.0171 in assay [1]; -0.221 in [2]; -1.04 in [3]; -2.72 in assay [4]; -1.99 in [5]; -0.3 in [6]. In addition, the z-score in assay [7] is 0.556 (inactive); in assay [8], -1.18; in assay [9] it was -0.956; in assay [10] it was -0.112 (inactive); in [11] it was -0.419; in [12] it was -2.05 (inactive). Moreover, the z-score in assay [13] was -0.909 (inactive); in [15] it was -0.0025 (inactive); in assay [16] it was -0.411 (inactive); in assay [17] it was 0.594 (inactive); in assay [18], -0.959 (inactive); in assay [19] it was -1.02. In addition, the composite z-score is 0.742 (inactive) in assay [14] and 0.0297 in assay [20].

The values above are taken from PubChem BioAssay.
